# Test results taken from PubChem BioAssay.
# “And” between values parts separate entries of the source, which are not always exact repeats. Equal values may be shown once. The source made the active and inactive calls.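 How the source made its calls, unless noted: active means compounds whose cell count with miR-34 switched on is under 0.7 times the count with it off; inactive means the rest.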
# Assays:
# [1] = hESC survival regulators, cell-based (AID 493140; call rule not given here;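 further: cells exposed to compounds for four days before counting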); details: human embryonic stem cell survival screen; stronger effect = higher value
# [2] = liver-stage malaria parasite growth inhibition, primary screen, cell-based, HepG2, luciferase luminescence, HepG2 viability (AID 624349; in the data active means parasite load remaining mostly below about 12%, no sharp cut-off; inactive means mostly above about 10%;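 further: 100% = mean of DMSO negative control wells on the same plate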); details: P. berghei liver stage in HepG2, luciferase luminescence, concentration not given here; parasite load remaining: stronger effect = lower value; viability: measured here: HepG2 viability without parasites
# [3] = stimulators of nuclear beta-catenin in C2C12, primary screen, imaging, WNT3A-conditioned medium, mouse C2C12, NPC library (AID 1117326; in the data active means nuclear beta-catenin stimulation mostly above about 4.2%, no sharp cut-off; inactive means mostly below about 10%); details: stronger effect = higher value
# [4] = stimulators of insulin release from INS-1E, primary screen, cell-based, 5 mM glucose, NPC library (AID 1117329;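 active means compound raises insulin release from rat beta cells at 5 mM glucose, no numeric limit stated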); details: rat INS-1E insulin secretion, at 10 µM, stronger effect = higher value
# [5] = growth inhibition of GSK3B-pretreated HCT116 cells – cell-based, CellTiter-Glo, 0.2 to 20 µM (AID 1117336;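 active means compounds lowering colon cancer cell viability after pretreatment blocking the GSK3B kinase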); details: HCT116 viability after GSK3B inhibitor, at 20 µM, stronger effect = higher value
# [6] = inhibition of endothelial tube formation, primary screen, imaging, VEGF stimulated, CD31 staining, tube area, NPC library (AID 1117340;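 active means compound that reduces growth-factor-driven endothelial tube area in a mixed cell culture, no cutoff stated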); details: VEGF-stimulated ADSC/ECFC co-culture, at 10 µM, stronger effect = higher value
# [7] = glucagon-like peptide 1 release enhancers, primary assay, NCI-H716 cell line, NPC library (AID 1117341;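 active means compound raises GLP1 secretion from the human gut endocrine cells, with no numeric limit stated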); details: NCI-H716 cells, at 10 µM, stronger effect = higher value
# [8] = HCT116 colon cancer cell growth inhibition, primary screen, CellTiter-Glo luminescence, NPC library (AID 1117342;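 active means compounds that lower survival of HCT116 colon cancer cells in the luminescence readout, no numeric limit stated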); details: at 20 µM (top of the series)
# [9] = CellTiter-Glo luminescent readout of SW480 viability loss, NPC library primary (AID 1117343;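 active means compounds that lower viability of the colon cancer cells in the luminescence readout, with no numeric limit stated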); details: CellTiter-Glo luminescence; at 20 µM (top of the series) unless noted
# [10] = decreased DLD-1 cellular survival, CellTiter-Glo luminescent readout, NPC compound collection, primary HTS (AID 1117346;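 active means compounds that lower survival of DLD-1 colon cancer cells in the luminescence readout, no cutoff given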); details: DLD-1 viability, CellTiter-Glo luminescence; at 20 µM (top of the series)
# [11] = differential killing of epithelial or mesenchymal cells, primary screen, imaging, PC-3E GFP, TEM4-18 mCherry, co-culture (AID 1345086;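 active means compounds killing one labelled cell type while sparing the other, by normalised counts and ratio limits, not self-fluorescent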;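 on all read-outs here: cells exposed to compound for 72 h before imaging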;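 on red/green cell ratio (normalised): normalised mesenchymal count divided by normalised epithelial count so high means epithelial killing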); details: imaging cell counts, at 1 µM; for red/green cell ratio (normalised): actives lie on both sides, counts scaled to control wells, 1 = unselective
# [12] = sensitizers of A549 cells to miR-34 induction, primary screen, imaging, A549 dox-inducible miR-34, nuclei and caspase counts (AID 1347080); details: A549 miR-34 inducible, Hoechst nuclei count, 48 h
# [13] = survival rescue of mitochondrial mutant cells in low glucose, primary screen, MELAS cybrids, Rieske KO mouse fibroblasts, CellTiter-Glo (AID 1508586;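 active means mean z-score across replicates of 1.96 or higher in either the MELAS or the Rieske mutant cell line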;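 further: z relative to plate mean and SD of compound and empty wells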)
# [14] = biological target: NAD(+) hydrolase SARM1 (Homo sapiens) (UniProt Q6SZW1); test: SARM1 TIR NADase inhibitors, cell lysate, NAD-Glo luminescence (AID 1508614;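 active means compound whose remaining NAD level is above about 45 nM, limit read from the data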); details: SAM-TIR HEK293T lysate NADase, at 1 µM, stronger effect = higher value
# Sequence of NAD(+) hydrolase SARM1 (Homo sapiens) (Q6SZW1 whole entry, looked up): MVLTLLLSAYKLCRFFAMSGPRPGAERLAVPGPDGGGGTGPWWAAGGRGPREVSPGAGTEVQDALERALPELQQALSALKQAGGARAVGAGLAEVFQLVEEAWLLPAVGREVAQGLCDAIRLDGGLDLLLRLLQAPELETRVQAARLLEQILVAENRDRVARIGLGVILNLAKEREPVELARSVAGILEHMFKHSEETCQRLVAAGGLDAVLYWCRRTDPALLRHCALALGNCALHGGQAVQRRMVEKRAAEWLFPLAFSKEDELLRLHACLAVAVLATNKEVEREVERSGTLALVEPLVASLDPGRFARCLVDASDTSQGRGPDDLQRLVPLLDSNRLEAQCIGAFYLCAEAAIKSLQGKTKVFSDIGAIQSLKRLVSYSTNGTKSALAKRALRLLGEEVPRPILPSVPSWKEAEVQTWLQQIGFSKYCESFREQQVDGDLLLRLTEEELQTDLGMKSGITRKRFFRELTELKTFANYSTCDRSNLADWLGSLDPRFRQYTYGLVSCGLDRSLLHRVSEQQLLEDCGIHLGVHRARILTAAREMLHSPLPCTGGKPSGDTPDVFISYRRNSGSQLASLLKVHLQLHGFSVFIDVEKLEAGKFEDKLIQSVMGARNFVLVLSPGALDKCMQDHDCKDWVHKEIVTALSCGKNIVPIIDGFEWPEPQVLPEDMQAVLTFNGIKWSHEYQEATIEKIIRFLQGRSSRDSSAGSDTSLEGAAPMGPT
# [15] = measured here: epithelial PC-3E GFP cell survival
# [16] = measured here: mesenchymal TEM4-18 mCherry cell survival
# [17] = stronger effect = lower value, cell number ratio, induced over uninduced
# [18] = measured here: relative caspase fold change +Dox/-Dox
# [19] = measured here: total cells with miR-34 induction, stronger effect = lower value
# [20] = measured here: total cells without miR-34 induction
# [21] = MELAS cybrid survival, CellTiter-Glo 48 h, stronger effect = higher value
# [22] = Rieske KO mouse fibroblast survival, CellTiter-Glo 72 h
smiles,measurement,setting,value
O=C(CCCN1CCC(O)(c2ccc(Br)cc2)CC1)c1ccc(F)cc1,survival,[1],1.83 (inactive)
same,parasite load remaining,[2],37.2% (inactive) and 72.5% (inactive) and 17.9% (inactive)
same,viability,[2],92.9% and 75.9% and 90.4%
same,nuclear beta-catenin stimulation,[3]; at 10 µM,10.3% (inactive)
same,nuclear beta-catenin stimulation,"[3]; stimulation, at 2 µM",1.8%
same,insulin secretion stimulation,[4],5.6% (active)
same,viability decrease,[5],-4.9% (inactive)
same,tube area decrease,[6],24.2% (inactive)
same,GLP1 secretion stimulation,[7],2.1% (inactive)
same,inhibition of viability,[8],46.1% (inactive)
same,viability decrease (inhibition),[9],93.1% (active)
same,viability decrease (inhibition),[10],54.3% (active)
same,red/green cell ratio (normalised),[11],0.73 (inactive)
same,normalised cell number,[11]; [15],1.27
same,normalised cell number,[11]; [16],0.93
same,fold change,[12]; [17],0.861 (inactive) and 0.851 (inactive)
same,fold change,[12]; [18],1.31 and 4.03
same,cell count,[12]; [19],8070 and 10200
same,cell count,[12]; [20],9380 and 12000
same,z-score,[13]; [21],0.333 (inactive)
same,z-score,[13]; [22],0.0415
same,remaining NAD,[14],10 nM (inactive)
COc1ccc(O)cc1,nuclear beta-catenin stimulation,[3]; at 10 µM,1.7% (inactive)
same,nuclear beta-catenin stimulation,"[3]; stimulation, at 2 µM",0.5%
same,insulin secretion stimulation,[4],-1.8% (inactive)
same,viability decrease,[5],12.9% (inactive)
same,tube area decrease,[6],18.7% (inactive)
same,GLP1 secretion stimulation,[7],-0.4% (inactive)
same,inhibition of viability,[8],-4.9% (inactive)
same,viability decrease (inhibition),[9],88.2% (active)
same,viability decrease (inhibition),[10],27.4% (inactive)
same,red/green cell ratio (normalised),[11],1.14 (inactive)
same,normalised cell number,[11]; [15],1.04
same,normalised cell number,[11]; [16],1.18
same,fold change,[12]; [17],0.919 (inactive) and 0.917 (inactive)
same,fold change,[12]; [18],0.877 and 0.265
same,cell count,[12]; [19],7700 and 8110
same,cell count,[12]; [20],8370 and 8840
same,z-score,[13]; [21],-0.189 (inactive)
same,z-score,[13]; [22],-0.254
same,remaining NAD,[14],10 nM (inactive)
CCOc1nc2cccc(C(=O)O)c2n1Cc1ccc(-c2ccccc2-c2nn[nH]n2)cc1,parasite load remaining,[2],51% (inactive)
same,viability,[2],130%
same,nuclear beta-catenin stimulation,[3]; at 10 µM,-1.9% (inactive)
same,nuclear beta-catenin stimulation,"[3]; stimulation, at 2 µM",0.8%
same,insulin secretion stimulation,[4],1.4% (inactive)
same,viability decrease,[5],-7.7% (inactive)
same,tube area decrease,[6],5.3% (inactive)
same,GLP1 secretion stimulation,[7],-1.6% (inactive)
same,inhibition of viability,[8],-9.8% (inactive)
same,viability decrease (inhibition),[9],16.8% (inactive)
same,viability decrease (inhibition),[10],-13% (inactive)
same,red/green cell ratio (normalised),[11],1.24 (inactive)
same,normalised cell number,[11]; [15],1.08
same,normalised cell number,[11]; [16],1.35
same,fold change,[12]; [17],1.02 (inactive) and 0.834 (inactive)
same,fold change,[12]; [18],0.596 and 1.3
same,cell count,[12]; [19],7490 and 8900
same,cell count,[12]; [20],7350 and 10700
same,z-score,[13]; [21],-0.183 (inactive) and 0.664 (inactive) and -0.412 (inactive)
same,z-score,[13]; [22],-0.0185 and -0.257 and -0.953
same,remaining NAD,[14],10 nM (inactive)
CCCCOC(=O)c1ccc(O)cc1,survival,[1],2.33 (inactive)
same,parasite load remaining,[2],105% (inactive) and 43.2% (inactive)
same,viability,[2],94.2% and 99.8%
same,nuclear beta-catenin stimulation,[3]; at 10 µM,1.7% (inactive)
same,nuclear beta-catenin stimulation,"[3]; stimulation, at 2 µM",1.9%
same,insulin secretion stimulation,[4],4.6% (inactive)
same,viability decrease,[5],-64.4% (inactive)
same,tube area decrease,[6],17% (inactive)
same,GLP1 secretion stimulation,[7],-6.3% (inactive)
same,inhibition of viability,[8],15% (inactive)
same,viability decrease (inhibition),[9],67.9% (active)
same,viability decrease (inhibition),[10],9.6% (inactive)
same,red/green cell ratio (normalised),[11],1.09 (inactive)
same,normalised cell number,[11]; [15],1.43
same,normalised cell number,[11]; [16],1.56
same,fold change,[12]; [17],0.899 (inactive) and 0.857 (inactive)
same,fold change,[12]; [18],1.34 and 7.37
same,cell count,[12]; [19],8710 and 10100
same,cell count,[12]; [20],9690 and 11800
same,z-score,[13]; [21],0.705 (inactive)
same,z-score,[13]; [22],-0.347
same,remaining NAD,[14],10 nM (inactive)
N=C(N)N1CCc2ccccc2C1,survival,[1],9.58 (inactive)
same,nuclear beta-catenin stimulation,[3]; at 10 µM,0.5% (inactive)
same,nuclear beta-catenin stimulation,"[3]; stimulation, at 2 µM",0.9%
same,insulin secretion stimulation,[4],1.35% (inactive)
same,viability decrease,[5],12.1% (inactive)
same,tube area decrease,[6],-0.3% (inactive)
same,GLP1 secretion stimulation,[7],3.1% (inactive)
same,inhibition of viability,[8],9.2% (inactive)
same,viability decrease (inhibition),[9],5.1% (inactive)
same,viability decrease (inhibition),[10],0% (inactive)
same,red/green cell ratio (normalised),[11],0.87 (inactive)
same,normalised cell number,[11]; [15],1.22
same,normalised cell number,[11]; [16],1.07
same,fold change,[12]; [17],0.813 (inactive) and 0.913 (inactive) and 0.943 (inactive)
same,fold change,[12]; [18],1.55 and 2.39 and 2.81
same,cell count,[12]; [19],8490 and 11800 and 9640
same,cell count,[12]; [20],10400 and 13000 and 10200
same,z-score,[13]; [21],0.0225 (inactive) and -0.468 (inactive)
same,z-score,[13]; [22],-0.12 and -1.06
same,remaining NAD,[14],10 nM (inactive)
O=C(O)CN(CCN(CC(=O)O)CC(=O)O)CCN(CC(=O)O)CC(=O)O,survival,[1],5 (inactive)
same,parasite load remaining,[2],120% (inactive) and 34.8% (inactive)
same,viability,[2],101% and 170%
same,nuclear beta-catenin stimulation,[3]; at 10 µM,-0.8% (inactive)
same,nuclear beta-catenin stimulation,"[3]; stimulation, at 2 µM",-1.5%
same,insulin secretion stimulation,[4],1.5% (inactive)
same,viability decrease,[5],79% (active)
same,tube area decrease,[6],-14.3% (inactive)
same,GLP1 secretion stimulation,[7],0.1% (inactive)
same,inhibition of viability,[8],53.1% (active)
same,viability decrease (inhibition),[9],79.5% (active)
same,viability decrease (inhibition),[10],31.1% (inactive)
same,red/green cell ratio (normalised),[11],1.45 (inactive)
same,normalised cell number,[11]; [15],0.48
same,normalised cell number,[11]; [16],0.7
same,fold change,[12]; [17],1.07 (inactive) and 0.79 (inactive) and 0.864 (inactive)
same,fold change,[12]; [18],1.26 and 1.98 and 3.01
same,cell count,[12]; [19],8980 and 7930 and 10700
same,cell count,[12]; [20],8380 and 10000 and 12300
same,z-score,[13]; [21],0.621 (inactive)
same,z-score,[13]; [22],0.97
same,remaining NAD,[14],10 nM (inactive)
O=C(O)Cc1ccc(-c2ccccc2)cc1,survival,[1],7.67 (inactive)
same,parasite load remaining,[2],98.2% (inactive)
same,viability,[2],99.7%
same,nuclear beta-catenin stimulation,[3]; at 10 µM,-0.4% (inactive)
same,nuclear beta-catenin stimulation,"[3]; stimulation, at 2 µM",0.3%
same,insulin secretion stimulation,[4],-1.1% (inactive)
same,viability decrease,[5],-34.7% (inactive)
same,tube area decrease,[6],6.9% (inactive)
same,GLP1 secretion stimulation,[7],1.7% (inactive)
same,inhibition of viability,[8],2.33% (inactive)
same,viability decrease (inhibition),[9],7.7% (inactive)
same,viability decrease (inhibition),[10],-10.7% (inactive)
same,red/green cell ratio (normalised),[11],0.72 (inactive)
same,normalised cell number,[11]; [15],1.44
same,normalised cell number,[11]; [16],1.04
same,fold change,[12]; [17],0.915 (inactive)
same,fold change,[12]; [18],1.39
same,cell count,[12]; [19],9920
same,cell count,[12]; [20],10800
same,z-score,[13]; [21],0.702 (inactive)
same,z-score,[13]; [22],-0.122
same,remaining NAD,[14],10 nM (inactive)
CCN(CC)CCc1nc(-c2ccccc2)no1,survival,[1],3.33 (inactive)
same,parasite load remaining,[2],66.5% (inactive)
same,viability,[2],105%
same,nuclear beta-catenin stimulation,[3]; at 10 µM,2% (inactive)
same,nuclear beta-catenin stimulation,"[3]; stimulation, at 2 µM",1.3%
same,insulin secretion stimulation,[4],-0.7% (inactive)
same,viability decrease,[5],-19.4% (inactive)
same,tube area decrease,[6],-1% (inactive)
same,GLP1 secretion stimulation,[7],3.1% (inactive)
same,inhibition of viability,[8],-2.53% (inactive)
same,viability decrease (inhibition),[9],10% (inactive)
same,viability decrease (inhibition),[10],-2.9% (inactive)
same,red/green cell ratio (normalised),[11],0.94 (inactive)
same,normalised cell number,[11]; [15],1.14
same,normalised cell number,[11]; [16],1.07
same,fold change,[12]; [17],0.948 (inactive) and 0.876 (inactive)
same,fold change,[12]; [18],0.926 and 0.982
same,cell count,[12]; [19],8840 and 9090
same,cell count,[12]; [20],9330 and 10400
same,z-score,[13]; [21],0.0836 (inactive)
same,z-score,[13]; [22],-0.0837
same,remaining NAD,[14],10 nM (inactive)
